# From PubChem BioAssay
# The entries come from a sample that favours hits as a whole.
# Giardia FBPA inh: blocks Giardia fructose-bisphosphate aldolase activity | 290,000 compounds, 0.71% hits | purified Giardia FBPA | Potency, µM (series often up to 59.6 µM), without a hit: top-dose activity, negative = inhibition, most hits filed as inhibitors | A8B2U2 | AID 2451; note: potency is the fitted concentration of half-maximal effect; % is set by controls: 0 for no effect and ±100 for the full control effect; nearly all actives have a fitted effect of over 55% in size
# Target sequence (A8B2U2 whole entry, looked up): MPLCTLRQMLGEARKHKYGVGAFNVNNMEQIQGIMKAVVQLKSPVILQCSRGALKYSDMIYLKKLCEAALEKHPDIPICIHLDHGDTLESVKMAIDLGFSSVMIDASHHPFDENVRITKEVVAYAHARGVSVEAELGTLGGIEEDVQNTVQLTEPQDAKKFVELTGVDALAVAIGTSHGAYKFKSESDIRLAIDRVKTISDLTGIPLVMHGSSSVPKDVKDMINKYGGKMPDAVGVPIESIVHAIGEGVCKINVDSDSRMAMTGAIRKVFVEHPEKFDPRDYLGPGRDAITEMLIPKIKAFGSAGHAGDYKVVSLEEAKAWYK
#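 Giardia FBPA (40 nM reagent) was preincubated 10 min at RT with compound (up to 57.5 uM final), then substrate plus GAPDH/TPI/NAD/arsenate coupling system with diaphorase/resazurin was added; resorufin fluorescence (525/598 nm) was read after 20 min.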
# LmPK inh: LmPK (Leishmania mexicana) enzyme inhibition. AID 1721. purified LmPK, Kinase-Glo ATP luminescence, 1 h. Q27686. 290,000 compounds, 0.37% hits. Potency, µM (top dose mostly 57.5 µM), without a hit: at the top dose activity change, negative = inhibition, actives largely listed as inhibitors; note: potency is the fitted concentration of half-maximal effect; % is set by controls: 0 for no effect and ±100 for the full control effect
#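 Screened at intermediate enzyme activity to detect both inhibitors and activators: LmPK at 0.1 nM, with a 0.5 nM enzyme column as activation reference. PEP 0.5 mM, ADP 0.1 mM; ATP detected by luminescence after 1 h.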
# TbPYK inhibitor: blocks Trypanosoma brucei pyruvate kinase. Potency, µM (highest dose often 76.8 µM), for inactives: top-dose activity, negative = inhibition, actives largely listed as inhibitors. TbPYK enzyme, Kinase-Glo Plus ATP luminescence, 45 min. 410,000 compounds, 0.12% hits; note: potency is the fitted concentration of half-maximal effect; % is set by controls: 0 for no effect and ±100 for the full control effect; nearly all actives have a fitted effect of over 50% in size
#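 Luminescence from Kinase-Glo Plus, added after a 45-minute room-temperature reaction, served as the end-point read-out. The enzyme and substrate were preincubated with compound before ADP (130 uM final) initiated turnover. Concentration-effect curves came from normalized qHTS data.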
# Sm TGR block: S. mansoni TGR enzyme inhibition | 360,000 compounds, 3% hits | AID 485364 | purified TGR, DTNB reduction, TNB absorbance 405 nm | Potency, µM (doses to about 114 µM), inactives show at the highest dose activity change, negative = inhibition, usual class: inhibitors | Q962Y6; note: potency is the fitted concentration of half-maximal effect; % is set by controls: 0 for no effect and ±100 for the full control effect; nearly all actives have a fitted effect of over 60% in size
#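 Kinetic colorimetric format: TGR-catalysed, NADPH-driven DTNB reduction monitored via TNB absorbance. Enzyme dispensed at 20 nM; compound exposure 15 min at room temperature before reaction start.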
# Shiga inhibitor: Shiga toxin inhibition | Vero cells, Shiga toxin protein synthesis inhibition reporter | inhibition, % at 38.7 µM | 290,000 compounds, 9.2% hits; in the data active = inhibition mostly above about 28%, no sharp cut-off; inactive = mostly below about 43%; note: 0% is about no effect
# CHX counter: counter-screen hit for Shiga toxin inhibitors, cycloheximide | max response, % | 300,000 compounds, 12% hits | cell reporter, cycloheximide protein synthesis inhibition counterscreen | AID 2314; in the data active = max response mostly above about 13%, no sharp cut-off; inactive = mostly below about 14%; note: read at 38.3 µM for the half of the compounds with a filed dose; 0% is about no effect
# * = called active by the depositor; ? = inconclusive; / = not tested or not shown; [ ] = dose if it differs, or a comment. Unless noted, calls come from the whole dose curve; as a rule, active = well fitted curve in the direction sought with a large enough effect; inconclusive = small, poorly fitted or top-dose-only effect, or another doubt; inactive = no such curve, though single readings can be large; an effect the other way counts as inactive or inconclusive.
SMILES,Giardia FBPA inh,LmPK inh,TbPYK inhibitor,Sm TGR block,Shiga inhibitor,CHX counter
O=[N+]([O-])c1cccc(N/N=C/c2ccc(N3CCOCC3)cc2)c1,0.1%,-5.8%,5.3%,18.8%,80.4*,49.8*
Cc1ccccc1NC(=O)NCc1ccccn1,/,/,6.5%,/,/,/
COC(=O)C1(C)NC(c2ccco2)C2C(=O)N(c3ccc(C)cc3)C(=O)C21 (centres undefined),0.5%,7.3%,-10.0%,-31.8%,5.0,-3.1
Cc1c(C(=O)N2CCOCC2)sc(NC(=O)c2ccc([N+](=O)[O-])cc2)c1C#N,6.7%,-8.9%,-4.5%,-0.8%,-6.6,-4.4
Cc1ccnc(Nc2nc(-c3c(C)nc4sccn34)cs2)c1,?,1.4%,/,14.6%,57.3,31.7*
COc1ccccc1/C=N\Nc1ccccc1[N+](=O)[O-],-0.4%,-14.0%,-11.8%,5.8%,73.0*,48.9*
Cc1nc2ccccc2n1CCc1nc2c3ccccc3nc(SCc3ccc(C#N)cc3)n2n1,/,/,4.6%,7.2%,/,/
FC(F)Sc1ccc(NC(=S)NCC2CCCCC2)cc1,0.5%,5.3%,1.1%,1.5%,91.6,13.9
CN(Cc1nccn1C)C(=O)c1cc(COc2cccc(C(F)(F)F)c2)on1,/,-11.0%,-6.3%,-22.7%,41.7*,36.9*
O=C(CSc1nnc(-c2ccc(F)cc2)o1)c1ccc2c(c1)OCCO2,4.2%,0.0%,2.0%,1.0%,9.7,18.2*
C#CC(=O)CC1(CN(Cc2ccccc2)C(=O)OC(C)(C)C)CCCCC1,/,/,-19.1%,/,/,/
CCOc1ccc(NC(=O)CN2C(=O)C(c3ccccc3)=NC23CCC(C)CC3)cc1 (centres undefined),/,/,-8.6%,9.7%,/,/
O=C1CCOc2cc(OCc3ccccc3)ccc21,-5.7%,?,-2.2%,1.2%,49.6*,33.1*
CC(C)OC(=O)C(C(=O)OC(C)C)=C1SC=CS1,/,/,-9.1%,/,/,/
CN(C)/C=N/C(=S)Nc1ccc(F)cc1,-14.0%,-1.8%,1.9%,22.0%,38.1*,24.7*
Cc1ccccc1NC(=O)CSc1nc2ccccc2o1,-2.8%,1.7%,2.0%,-2.0%,63.1*,23.2*
CN1CCN(C(=O)COCc2cc(-c3ccc4c(c3)OCO4)on2)CC1,-7.4%,3.4%,-3.7%,-25.2%,23.4*,18.1*
CCOc1ccc2nc(SC3CC(=O)N(c4cccc(OC)c4)C3=O)sc2c1 (centres undefined),0.0%,0.0%,1.8%,?,-13.6,-2.0
Nc1c(C(=O)Nc2ccccc2)sc2nc(-c3ccco3)ccc12,-0.5%,-0.8%,-4.6%,1µM*,94.6*,26.8*
O=C(CCSCCC(=O)N1CCCC1)N1CCCC1,5.8%,0.4%,3.2%,39.8µM*,-12.0,-2.1
COc1ccc2oc(=O)c(C(=O)N3CCN(C(=O)c4ccco4)CC3)cc2c1,-0.3%,-0.2%,10.7%,39.8µM*,-7.6,6.0
CC1CCc2c(sc(NC(=O)c3cccs3)c2C(=O)O)C1 (centres undefined),5.6%,2.9%,-4.5%,-11.8%,80.9*,47.3*
O=c1cc(-c2ccc(C3CCCCC3)cc2)[nH][nH]1,6.1%,3.9%,-1.5%,3.9%,31.3,21.8*
O=C(Cn1cc([N+](=O)[O-])cn1)N1CCCc2ccccc21,1.4%,-2.6%,3.0%,2.7%,52.6*,28.3
CCN(CCCNC(=O)Cn1ncc2c([nH]c3ccc(C)cc32)c1=O)Cc1ccccc1,3.6%,-5.7%,-7.9%,-33.8%,-2.1,-3.2
SMILES,Giardia FBPA inh,LmPK inh,TbPYK inhibitor,Sm TGR block,Shiga inhibitor,CHX counter
CCCCC1CCC(C(=O)OC(C)C(=O)Nc2ccc(NC(C)=O)cc2)CC1 (centres undefined),/,4.8%,-3.8%,10.4%,-3.0,-1.6
CCOc1ccccc1-n1nnnc1SCC(=O)NC(=O)NCc1ccco1,-0.7%,-8.4%,1.7%,44.7µM*,5.6,-2.4
CCc1cc2c(nc1CC)CCN(CC/C(C)=N/O[C@@H](C)CN1CCCCc3nc(C)c(C)cc31)C2,-4.7%[12.9 µM],/,/,/,/,/
Cc1cc(C(=O)N/N=C/c2cc(N=Nc3ccccc3)ccc2O)n[nH]1,-7.9%,-0.8%,12.8%,-4.4%,18.0,16.7*
COc1ccccc1NC(=O)c1sc(-c2ccc(Cl)cc2)cc1N,/,/,-0.8%,2.6%,/,/
CCN1C(=O)/C(=C\c2ccc([N+](=O)[O-])s2)C(=O)NC1=S,11.2µM*,19.4%,/,2.82µM*,22.6,-1.3
Cc1ccc(-c2nnc3c4ccccc4c(C)nn23)cc1NC(=O)c1ccccc1Cl,/,/,1.8%,-2.0%,/,/
Cc1cc(C(=O)N/N=C/c2cccc(Cl)c2Cl)no1,-8.8%,-2.1%,0.6%,31.6%,76.2*,37.9*
CCOc1ccc(NC(=O)Cn2c(=O)n(CCc3ccccc3)c(=O)c3c4c(sc32)CN(C(C)=O)CC4)cc1,/,/,-9.1%,5.1%,/,/
COc1ccc(/C=N/NC(=O)c2ccccc2NC(=O)c2ccco2)c(OC)c1,0.0%,-2.0%,0.5%,6.6%,12.2,1.8
CCOc1ccc(N=Nc2c(C)noc2C)cc1,-2.5%,-2.2%,3.5%,-2.1%,41.4,27.9*
O=C(COc1ccc(Cl)cc1Br)NC1CC1,/,/,-18.1%,-10.1%,/,/
Cc1ccc(C)c(CN2C(=O)c3ccccc3S(=O)(=O)c3ccc(C(=O)N4CCN(c5ccccn5)CC4)cc32)c1,/,/,-5.5%,-3.2%,/,/
CCN1CCN(C(c2ccc(F)cc2)c2c(O)cc(C)n(CCOC)c2=O)CC1 (centres undefined),/,/,-7.3%,4.47µM*,/,/
Cc1cccc(N2CCN(C(=O)Nc3cn(CC(C)C)c(=O)c4ccccc34)CC2)c1C,/,/,-2.5%,4.7%,/,/
O=C(Nc1ccc(Br)cn1)c1ccc(Br)s1,3.1%,-3.1%,0.6%,-23.2%,107.9*,61.7*
Cc1cc2ncc(-c3ncc(C(F)(F)F)cc3Cl)cn2n1,-0.2%,?,-7.7%,3.8%,10.1,15.1*
CCSc1nc(-c2ccco2)ccc1C#N,-0.6%,0.8%,?,11.2µM*,-19.3,-3.6
COc1cccc(-c2cc(C(=O)Nc3ccc4c(c3)OCCO4)c3ccccc3n2)c1,?,0.7%,/,-12.3%,21.4,22.1*
CCCSc1nnc(N)s1,-2.1%,-2.3%,-1.1%,0.0%,-7.8,-3.6
C=CCN1C(=O)/C(=C/C=C2/N(CC)c3ccc(S(=O)(=O)N(C)C)cc3N2CC)SC1=S,-22.8%,-15.6%,-24.5%,/,-10.9,-3.6
C[C@@H]1CC[C@H]2C(=O)O[C@H](CN=[N+]=[N-])CN2[C@@H]1c1ccc(Br)cc1,-4.0%[12.9 µM],/,/,/,/,/
Cc1ccc(-c2noc(C(C)NC(=O)c3ccco3)n2)cc1 (centres undefined),/,/,-5.4%,-3.5%,/,/
CCN(c1ccccc1)S(=O)(=O)c1nnc(NC(=O)CC(C)C)s1,13.1%,1.9%,-1.9%,6.8%,17.6,-2.0
CCOc1cccc(CC(=O)N2CCc3c([nH]c4ccc(OC)cc34)C2c2ccc(F)cc2)c1OCC (centres undefined),/,/,-1.8%,-11.0%,/,/
O=[n+]1c2c(n([O-])c3cc(Cl)ccc31)CCCC2,-3.7%,-2.5%,-7.3%,-24.8%,-17.4,1.4
O=c1c(C(c2ccc(Br)cc2)c2c(O)nc3n(c2=O)CCCS3)c(O)nc2n1CCCS2,7.7%,3.5%,-1.9%,2µM*,19.2,-3.1
Cc1nc2ccc(NS(=O)(=O)c3ccc(F)c(F)c3)cc2s1,/,/,2.8%,-14.3%,/,/
